HEK293 tox: qHTS of GLP-1 Receptor Inverse Agonists: Cytotox Screen. 0.13% of 410,000 active. HEK293 cAMP-luciferase reporter cells, luminescence, 24 h. Potency, µM (highest dose often 38.3 µM), most hits filed as inhibitors;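 also: loss of luciferase light is scored as toxicity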
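A 23 nL compound transfer followed 12 hours of cell culture at 37 deg C; exposure then lasted 24 hr. Luciferase assay detection reagent was dispensed and plates read for luminescence after a 12 min room-temperature wait.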
GLP1R ag: qHTS of GLP-1 Receptor Agonists; 0.007% of 380,000 active; Potency, µM (titrated, usually from 45.6 µM), actives largely listed as activators; HEK293 GLP-1R CRE-luciferase, luminescence, 4-6 h; cells express a hypersensitive GLP-1R form
Target sequence (P43220 whole entry, looked up): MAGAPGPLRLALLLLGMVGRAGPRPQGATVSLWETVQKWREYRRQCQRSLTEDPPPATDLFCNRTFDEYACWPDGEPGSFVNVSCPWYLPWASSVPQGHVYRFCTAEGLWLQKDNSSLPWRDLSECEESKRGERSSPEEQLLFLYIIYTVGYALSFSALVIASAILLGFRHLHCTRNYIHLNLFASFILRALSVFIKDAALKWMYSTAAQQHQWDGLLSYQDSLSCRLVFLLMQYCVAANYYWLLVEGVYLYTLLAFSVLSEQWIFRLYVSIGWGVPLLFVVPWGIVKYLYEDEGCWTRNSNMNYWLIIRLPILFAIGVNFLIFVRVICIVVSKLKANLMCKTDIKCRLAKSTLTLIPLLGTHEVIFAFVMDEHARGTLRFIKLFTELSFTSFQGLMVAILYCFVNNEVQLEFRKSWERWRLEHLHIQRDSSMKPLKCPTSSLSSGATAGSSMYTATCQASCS
TRPML1 ag: qHTS for Agonists of the Human Mucolipin Transient Receptor Potential 1 (TRPML1). TRPML1-expressing cells, Ca2+ dye fluorescence, FDSS. Mucolipin-1 (Homo sapiens), Q9GZU1. activation, % (concentration not given with the values). 0.12% of 410,000 active; in the data active = activation above about 50%; inconclusive = mostly about 30% to 49%
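TRPML1-DL cells, Tet-induced overnight (~16 h, 37 degrees C), loaded 45-90 min at room temperature with Ca8 no-wash calcium dye plus quencher. FDSS fluorescence: 10 s baseline, compound pin-transfer, 110 s agonist read, then EC80 54-4 (4uM final) and 110 s antagonist read.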
TRPML1 inh: qHTS for Inhibitors of the Human Mucolipin Transient Receptor Potential 1 (TRPML1). TRPML1-inducible cells, Ca2+ dye fluorescence, FDSS; hits give low values; inhibition of EC80 agonist-evoked calcium signal. activity change, negative = inhibition, % (concentration not given with the values). Mucolipin-1 (Homo sapiens), Q9GZU1. 0.02% of 390,000 active; in the data active = activity change below about -50%; inconclusive = between about -30% and that limit;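 also: stimulus is agonist 54-4 at its EC80 concentration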
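Calcium fluorescence in TRPML1-DL cells induced overnight with Tet: a 110 s read after compound pin addition, then a 110 s antagonist read after challenge with 54-4 at 4 uM final (EC80).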
GLP-1R inv ag: qHTS of GLP-1 Receptor Inverse Agonists (Inhibition Mode); Potency, µM (highest dose often 38.3 µM), most hits filed as inhibitors; HEK293 GLP-1R CRE-luciferase, luminescence, 24 h; GLP-1R form is constitutively active; 1.6% of 410,000 active; Glucagon-like peptide 1 receptor (Homo sapiens), P43220; AID 624417, 2012; also: nearly all actives have a fitted effect of over 55% in size
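Luminescence readout: a drop in cAMP-driven luciferase signal flags inverse agonism at a constitutively active GLP-1R stably expressed in HEK293. Compound exposure lasted 24 hr at 37 deg C, 5% CO2.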
Large screens that a line does not name were inactive. The list is not random: actives were taken first. Their share in the collection is about 1.8%. Unless noted, calls follow the shape of the dose curve; as a rule, active = well fitted curve in the direction sought with a large enough effect; inconclusive = small, poorly fitted or top-dose-only effect, or another doubt; inactive = no such curve, though single readings can be large; an effect the other way counts as inactive or inconclusive.

O=C(CCl)N1CCN2C(=O)c3ccccc3C12c1ccc(Cl)cc1 (configuration not stated)	GLP-1R inv ag inconclusive
Cc1coc2cc3oc(=O)c(CCC(=O)NCc4ccc(Cl)cc4)c(C)c3cc12	none (no result: GLP1R ag)
CCCOc1ccc(C2C(=O)N(C3CCCCCC3)CC(=O)N2CCC)cc1OC (configuration not stated)	none (no result: GLP1R ag)
CC(=O)c1c(C)[nH]c(C(=O)Nc2ccc(C)c(S(=O)(=O)Nc3ccc(C)cc3C)c2)c1C	HEK293 tox inconclusive, GLP-1R inv ag 2.5µM (no result: TRPML1 ag, TRPML1 inh)
Cc1ccc(S(=O)(=O)NC(C)(C)CN2CCC(Cc3ccccc3)CC2)cc1	GLP-1R inv ag 2.5µM
COc1ccccc1-c1cc(C(F)(F)F)nc(S(=O)(=O)CCCC(=O)Nc2cccnc2Cl)n1	HEK293 tox 8.91µM, GLP-1R inv ag inconclusive
CC(=O)NC1=C(Nc2ccc(N(C)C)cc2)C(=O)c2ccccc2C1=O	HEK293 tox inconclusive, GLP-1R inv ag 3.98µM
O=C(N/N=C/c1ccc(O)cc1)c1cc(C23CC4CC(CC(C4)C2)C3)[nH]n1	GLP-1R inv ag 1.4µM
COc1cc(OC)c(NC(=O)Nc2cccc(OCc3cc(=O)n4ccccc4n3)c2)cc1Cl	none (no result: GLP1R ag)
CCc1ccc(C(C)NC(=S)NCc2ccc(F)cc2)cc1 (configuration not stated)	HEK293 tox inconclusive, GLP-1R inv ag inconclusive
COc1ccccc1N1CCN(C(=O)c2cc(-c3ccc(C)c(F)c3)on2)CC1	none (no result: GLP1R ag)
CCOC(=O)c1nn(-c2ccc(F)cc2)cc1O	none
CCOc1ccc(NC(=O)CN(C)C(=O)c2cn(-c3ccc(F)cc3)nc2-c2cccc(OC)c2)cc1OCC	GLP-1R inv ag 4.5µM
O=C(NCc1ccccn1)c1cc(Cl)ccc1OCc1ccccc1	GLP-1R inv ag 3.5µM
CCCCn1nc(NC(=O)c2cccc(Cl)c2)c2cc3ccc(C)cc3nc21	none (no result: GLP1R ag)
CCN(CC)CCCn1c2c(c(SCC(=O)Nc3ccc(OC(F)(F)F)cc3)nc1=O)CCC2	GLP-1R inv ag 3.5µM
CCc1ccc(NC(=O)C(=O)NCCc2sc(-c3ccc(OC)c(OC)c3)nc2C)cc1	none
CC(OC(=O)c1cccs1)C(=O)NC1CCCCC1C (configuration not stated)	none
COc1ccc(NC(=O)C2=C(C)C(=O)OC23CCC(C)CC3)cc1Cl (configuration not stated)	GLP-1R inv ag 7.9µM
OCCn1c(-c2ccc3c(c2)OCO3)csc1=Nc1ccccc1	GLP-1R inv ag 3.55µM
COc1ccc(C=Cc2ccc3ccccc3n2)c(OC)c1	GLP-1R inv ag 4.5µM
O=C(NCCn1cc(SCc2ccc(C(F)(F)F)cc2)c2ccccc21)c1ccccc1F	GLP-1R inv ag inconclusive
COc1ccccc1C(=O)NNC(=O)c1cccc(F)c1	GLP-1R inv ag 8.91µM
CCCn1nc(NS(=O)(=O)c2cccc3nonc23)c2cc3cc(C)ccc3nc21	none
CC(=O)C1=C(c2ccc(Cl)c(Cl)c2)N(C(C)=O)n2c(C)nnc2S1	GLP-1R inv ag 11µM (no result: GLP1R ag)
CCN(CC)S(=O)(=O)c1cccc(NC(=O)CNC2CCCCCC2)c1	GLP-1R inv ag 7.94µM
CCN(CC)CCNC(=O)c1ccc(NC(=O)c2cn(-c3ccc(F)cc3)nc2-c2cccc(OC)c2)cc1	HEK293 tox inconclusive, GLP-1R inv ag 8.9µM
Oc1ccc(/C=N/Nc2cc(N3CCOCC3)nc(N3CCOCC3)n2)cc1O	none
Clc1ccc(Cn2c(-c3cccnc3Cl)nc3ccccc32)c(Cl)c1	GLP-1R inv ag 10µM
O=C(c1ccc(F)cc1)C(CCCCCC(CN1CCOCC1)C(=O)c1ccc(F)cc1)CN1CCOCC1 (configuration not stated)	GLP-1R inv ag 10µM
O=C(NCc1ccc(Cl)cc1)c1ccc(CSCc2cccc(Cl)c2)o1	GLP-1R inv ag inconclusive (no result: GLP1R ag)
O=C(Nc1ccccc1)Nc1cc(OCC(F)(F)F)cc(OCC(F)(F)F)c1	HEK293 tox 5.6µM, GLP-1R inv ag 2.8µM
Cc1cccc(C)c1NC(=O)c1oc2c(c1C)-c1nn(Cc3ccccc3)cc1CC2	GLP-1R inv ag inconclusive (no result: GLP1R ag)
CC(=O)N/N=C\c1ccccc1OC/C=C/c1ccccc1	none
CC1c2[nH]c3ccccc3c2CCN1C(=O)Nc1ccccc1 (configuration not stated)	GLP-1R inv ag inconclusive
COCCN=C1Sc2nc3c(C)cccc3cc2CN1Cc1ccco1	GLP-1R inv ag 8.9µM

Screening data as filed in PubChem.
